We go through 107 compounds from ChEMBL document CHEMBL3988442, “University of Dundee, Small-Polar-MMV Screening Library” (2021).

Among all 67,000 compounds or so, about 300 (0.45%) showed an effect of 50% or more. Many of the other results were omitted from the sample, so strong results are more common in it than they were.

The experiment deals with Polyketide synthase Pks13 (Mycobacterium tuberculosis (strain ATCC 25618 / H37Rv)) (UniProt I6X8D2). Briefly: Mycobacterium tuberculosis Polyketide synthase 13 Thioesterase (PKS13). The format is functional. More on the design: scale not given: in the data most compounds retested in dose-response had high values. The conditions noted are these: 30 µM.
Chain of Polyketide synthase Pks13 (Mycobacterium tuberculosis (strain ATCC 25618 / H37Rv)) (I6X8D2 whole entry): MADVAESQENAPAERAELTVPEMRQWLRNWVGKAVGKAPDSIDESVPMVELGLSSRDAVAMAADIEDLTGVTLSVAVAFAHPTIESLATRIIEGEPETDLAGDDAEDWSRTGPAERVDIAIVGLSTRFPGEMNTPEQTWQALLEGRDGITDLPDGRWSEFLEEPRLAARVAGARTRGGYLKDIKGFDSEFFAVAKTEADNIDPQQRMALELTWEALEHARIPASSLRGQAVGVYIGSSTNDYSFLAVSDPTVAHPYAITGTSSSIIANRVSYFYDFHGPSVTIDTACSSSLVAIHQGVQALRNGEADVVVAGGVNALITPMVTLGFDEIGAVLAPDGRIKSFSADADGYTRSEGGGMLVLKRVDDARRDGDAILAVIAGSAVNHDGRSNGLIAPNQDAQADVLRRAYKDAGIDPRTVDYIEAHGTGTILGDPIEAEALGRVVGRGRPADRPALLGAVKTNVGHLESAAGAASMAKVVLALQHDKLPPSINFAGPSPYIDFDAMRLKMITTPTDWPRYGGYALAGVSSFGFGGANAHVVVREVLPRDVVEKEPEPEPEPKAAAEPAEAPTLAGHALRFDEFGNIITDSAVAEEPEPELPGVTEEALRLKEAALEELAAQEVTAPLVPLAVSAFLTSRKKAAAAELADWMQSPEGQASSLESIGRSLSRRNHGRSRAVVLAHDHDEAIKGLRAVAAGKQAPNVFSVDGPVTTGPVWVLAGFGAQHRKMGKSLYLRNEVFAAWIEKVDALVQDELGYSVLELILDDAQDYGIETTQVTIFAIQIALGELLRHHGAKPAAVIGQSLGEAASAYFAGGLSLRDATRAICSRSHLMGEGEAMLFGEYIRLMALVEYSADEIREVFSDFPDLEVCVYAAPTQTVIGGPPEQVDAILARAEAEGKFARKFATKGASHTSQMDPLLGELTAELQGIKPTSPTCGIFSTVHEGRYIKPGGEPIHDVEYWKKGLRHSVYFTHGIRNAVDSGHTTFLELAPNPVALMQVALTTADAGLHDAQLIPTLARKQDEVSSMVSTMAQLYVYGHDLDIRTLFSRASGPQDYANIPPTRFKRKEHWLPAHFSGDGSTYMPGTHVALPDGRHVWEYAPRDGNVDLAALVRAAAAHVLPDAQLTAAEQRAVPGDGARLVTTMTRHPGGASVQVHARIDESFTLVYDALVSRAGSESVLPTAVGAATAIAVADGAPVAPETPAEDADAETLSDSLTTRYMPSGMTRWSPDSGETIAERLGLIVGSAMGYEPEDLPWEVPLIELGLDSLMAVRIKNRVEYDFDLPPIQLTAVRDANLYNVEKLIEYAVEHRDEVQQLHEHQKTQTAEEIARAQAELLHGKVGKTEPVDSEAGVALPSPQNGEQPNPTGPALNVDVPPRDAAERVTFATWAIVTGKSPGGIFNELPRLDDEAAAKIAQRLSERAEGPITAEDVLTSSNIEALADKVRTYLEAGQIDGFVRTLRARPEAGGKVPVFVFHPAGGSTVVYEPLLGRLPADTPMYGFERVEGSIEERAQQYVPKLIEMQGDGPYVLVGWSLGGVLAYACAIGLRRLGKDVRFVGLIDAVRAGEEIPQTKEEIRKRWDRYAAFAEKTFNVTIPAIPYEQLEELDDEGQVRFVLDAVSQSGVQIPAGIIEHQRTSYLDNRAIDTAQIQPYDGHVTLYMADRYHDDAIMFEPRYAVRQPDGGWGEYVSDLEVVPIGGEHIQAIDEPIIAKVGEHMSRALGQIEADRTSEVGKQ
On to `O=C(c1cccs1)N1C[C@@H]2OCCN(CC3CCCO3)[C@@H]2C1` (some centres not stated), for which the Percent Effect was 8.57%.
Turning to `O=C(c1cnccn1)N1CC[C@H]2C[C@@H](c3ccncn3)O[C@@H]2C1`, the Percent Effect is -4.56%.
Turning to `Cc1nc(CO[C@H]2CN(Cc3ccccn3)[C@@H]3CCCO[C@H]23)cs1`, the Percent Effect was 1.71%.
As for `CS(=O)(=O)CCSc1n[nH]c(-c2ccc3c(c2)CCC3)n1`, the Percent Effect is 1.98%.
As for `Cc1nnc([C@@H]2CC[C@@H]3[C@@H](CCN3Cc3ccccn3)O2)o1`, the figure is -21.9%; as for `CCOc1ccc2nc(CN3CCC(CN)C3)ccc2c1` (configuration not stated), -11.4%.
On to `CC(=O)N1[C@H](CN(C)C)C[C@@H]2CN(C(=O)c3cccc(F)c3)CC[C@@H]21`, for which the Percent Effect worked out at -7.05%.
Regarding `c1cnn(CCCO[C@@H]2CC[C@H]3[C@H]2OCCN3CC2CC2)c1`, the Percent Effect was -15.8%.
Consider `CN(C)c1ccc(C(=O)N2CCN(C(=O)N3CCCCC3)CC2)nn1`, for which the Percent Effect was 65.3%.
As for `CN1CCC(c2cc(C(F)(F)F)n3ccnc3n2)CC1`, the figure is -20.7%.
Regarding `OCCCNc1nc(O)c2c(n1)-c1ccccc1CC21CCCCC1`, the Percent Effect worked out at 13.8%.
As for `CCCN1CCN(C(=O)c2ccnc(N)c2)[C@H]2CS(=O)(=O)C[C@H]21`, the figure is -5.18%; as for `COc1cc(N2C[C@@H]3COC[C@]3(COCc3ccncc3)C2)ncn1`, -5.91%; as for `CNC(=O)c1cc2c(nc1NC(C)C)CCNCC2`, 73.6%.
Next, `Nc1cc(C(=O)NCC2CCN(Cc3cccc(O)c3)C2)ccn1` (configuration not stated): -14.3%.
Consider `Cc1cc(Cn2c(=O)c3c(C(F)(F)F)cc(C)nc3n2C)on1`, for which the Percent Effect is 3.92%.
On to `CC(=O)N1CCCN(C(=O)NCc2ccc(-c3ccn[nH]3)cc2)CC1`, for which the Percent Effect is -4.03%.
Regarding `Cc1ccc(C(=O)NC(C)CN2CCCC2=O)c(=O)[nH]1` (configuration not stated), the Percent Effect was -2.59%.
Regarding `CCn1c(SCC(=O)N2CCOCC2)nc2cc(C)[nH]c2c1=O`, the Percent Effect is 11.1%.
Consider `CC(=O)N1CCO[C@@H]2CN(C(=O)c3ccccc3)CC[C@@H]2C1`, for which the Percent Effect amounted to 7.28%.
As to `COc1cccc(-c2noc(-c3ccc(NCC4CC4)nc3)n2)c1OC`, the Percent Effect is 36.1%.
In the case of `O=c1[nH]c(NC2CCCC2)nc2nccc(-c3cccs3)c12`, the Percent Effect came to 72.5%.
With `O=c1[nH]c2cc3c(cc2cc1CN1CCCC1c1ccccn1)CCC3` (configuration not stated), the Percent Effect is -17.3%.
Regarding `Cc1ccc(C)c(OC2CCN(C(=O)CNc3ccccc3Cl)CC2)c1`, the Percent Effect was found to be 73.1%.
As for `COCCN1C[C@@H]2CCCO[C@@H]2[C@H](N(C)Cc2ccco2)C1`, the figure is -24.6%; as for `O=C(c1ccsc1)N1CCN2C[C@H](OCc3ccccn3)C[C@H]2C1`, -2.94%.
For `c1cc(CN2CC[C@@H]3CN(c4cnccn4)C[C@@H]3C2)ccn1`, the Percent Effect is -15.9%.
Next, `Cc1noc([C@@]23CCO[C@@H]2CCN(Cc2scnc2C)C3)n1`: -8.64%; `CCN(CC)C(=O)c1cc(C2CCCN2C)ccn1` (configuration not stated): 88.5%; `NC(=O)N1CCCC(C(=O)N2CCN(c3nsc4ccccc34)CC2)C1` (configuration not stated): -37.1%.
With `CC(C)N1CCO[C@H]2CN(C(=O)c3ccncc3F)C[C@H]21`, the Percent Effect is -27%.
Next, `Cc1cc(F)ccc1C(=O)N1C[C@@H]2COC[C@]2(CN(C)C)C1`: -28.5%.
Turning to `Cc1ccc(CN2CCCC(c3nn(C)c4nccnc34)C2)s1` (configuration not stated), the Percent Effect turned out to be 115%.
Consider `O=C1CC[C@H]2CN(Cc3cccc(F)c3)CC[C@H]2N1CCc1c[nH]cn1`, for which the Percent Effect was -22.1%.
As to `Cc1ccc(-c2ncc(C(=O)NCCNC(=O)C(C)C)s2)c(C)c1`, the Percent Effect was 1.54%.
Next, `CCN1CC[C@@]2(C(=O)N3CCOCC3)CCN(C(=O)NC)CC[C@@H]12`: -31.8%; `CC(C)(C)C(=O)N1CCCN(c2ncnc3nc(N)ccc23)CC1`: 18.3%.
As for `CC(=O)N1CCC(c2cc(C(F)(F)F)n3ccnc3n2)CC1`, the Percent Effect worked out at 41.8%.
As for `COCCCN1CCN([C@@H]2c3ccccc3C3(CCNCC3)[C@H]2O)CC1`, the Percent Effect came out at -9.22%.
As to `CC(C)(C)CCNc1nccc(-c2c[nH][nH]c2=O)n1`, the Percent Effect was found to be 22.8%.
As for `O=C1CCCN1Cc1ncn2c1CN(C(=O)NC1CCCCC1)CCC2`, the figure is 29%; as for `Cc1ccc(CNC(=O)C2CCCCN2C(=O)OC(C)(C)C)cn1` (configuration not stated), 56.8%; as for `O=C(Cc1ccsc1)N1C[C@@H]2OCCN(CC3CCCO3)[C@@H]2C1` (some centres not stated), -0.843%.
In the case of `c1cncc(CO[C@H]2CC[C@H]3[C@@H]2OCCN3C2CCOCC2)c1`, the Percent Effect was 2.72%.
With `CC1CCN(S(=O)(=O)c2cccn(CC(=O)NC(C)(C)C)c2=O)CC1`, the Percent Effect is -9.8%.
As for `Cc1n[nH]c(C)c1CCN(C)c1ccc(-c2nc(C3CC3)no2)cn1`, the figure is 62.8%; as for `CC(=O)NCCNC(=O)c1cnc(-c2ccc(C)cc2C)s1`, 10.8%.
`O=C(c1ccc(-n2cc(Br)cn2)cc1)N1CCN(c2cnccn2)CC1`: the Percent Effect amounted to 81.5%.
Consider `CCS(=O)(=O)N1C[C@@H](C(=O)NC(C)C)[C@@]2(Cc3ccccc3C(=O)N2)C1`, for which the Percent Effect was 9.59%.
Consider `O=C(CSCC1CC1)N1C[C@@H]2CC[C@H](C1)N(Cc1ccccn1)C2=O`, for which the Percent Effect was -35%.
Turning to `CCCN1CCN(C(=O)c2ccc3ccccc3n2)[C@H]2CS(=O)(=O)C[C@H]21`, the Percent Effect was 11.6%.
`O=C(Nc1nc2c(s1)CN(S(=O)(=O)C1CC1)CC2)c1c(F)cccc1F`: the Percent Effect was -2.3%.
Consider `CC(C)c1ncc2c(n1)CN(CC1CCCCO1)CC2` (configuration not stated), for which the Percent Effect was -18.6%.
As to `CN(C)C(=O)c1cc2c(nc1NCC1CC1)CCNCC2`, the Percent Effect was -20.1%.
On to `Cn1ccc(C(=O)N2C[C@@H]3CN(CC4CC4)CCO[C@@H]3C2)n1`, for which the Percent Effect was -15.9%.
Take `N#Cc1ccc(C(=O)O)nc1/C=C/c1cccc(Cl)c1`: the Percent Effect stood at 51.4%.
Regarding `O=C(C[C@H]1[C@H]2CN(c3ncccn3)C[C@@H]12)Nc1cccnc1`, the Percent Effect was -4.86%.
On to `COc1ccc(CNC[C@@]2(COc3cccnc3)C[C@@H](O)[C@@H](O)C2)cc1`, for which the Percent Effect was 0.869%.
As for `COCCNC(=O)[C@@]12CCO[C@@H]1CCN(Cc1cc(C)on1)C2`, the figure is -12.3%; as for `CC1(C(=O)NCc2cccnc2Oc2ccc(F)c(F)c2)CCCNC1` (configuration not stated), 63.7%; as for `Cc1noc(C)c1CN1C[C@@H]2OCCN(Cc3cnn(C)c3)[C@@H]2C1`, -27.8%.
For `COc1cccc(N2CCN(C(=O)C(C)Oc3ccccc3)CC2=O)c1` (configuration not stated), the Percent Effect was -5.21%.
Turning to `CN(C)C(=O)N1CCN(CCCc2ccccc2)[C@H]2CS(=O)(=O)C[C@H]21`, the Percent Effect is -15%.
As for `CCOc1ccc2nc(CN3CCOC(CN)C3)ccc2c1` (configuration not stated), the figure is 70.3%; as for `O=C(c1ccccc1)N1C[C@@H]2CC[C@H](C1)N(S(=O)(=O)c1cccnc1)C2`, -34.5%.
As for `Cc1nc([C@H]2C[C@@H]3CCN(Cc4scnc4C)C[C@H]3O2)no1`, the figure is -27.4%.
As for `CN(C)C(=O)N[C@@H]1CN(C2CCOCC2)[C@@H]2CCCO[C@@H]21`, the figure is -25.3%.
Turning to `CC(=O)N1CCCC1c1ccc(-c2c(C)noc2C)cn1` (configuration not stated), the Percent Effect was -29.1%.
For the compound `CC(=O)N1C[C@H](NC(=O)c2cscn2)[C@@H]2OCCC[C@@H]21`, the Percent Effect is -14.1%.
For the compound `Cc1cnc(N2CCN3C[C@H](OCc4ccccn4)C[C@H]3C2)nc1`, the Percent Effect was -24.2%.
As for `Cc1cccc(CN2C[C@H]3C[C@H](C(=O)NCc4cccnc4)[C@@H](C2)O3)c1`, the figure is 2.63%; as for `CC1(C)O[C@@](C)([C@H]2CC3(CCN(c4cnccn4)CC3)CO2)CC[C@@H]1O`, -3.99%.
On to `C=Cn1ncc(CN2C[C@@H]3CCCN3C[C@@H]2CCSC)c1C`, for which the Percent Effect was -1.08%.
Consider `O=C(Nc1cc(CSCCO)ccn1)c1ccc(Cl)o1`, for which the Percent Effect was 62%.
As to `Cn1cnc2c1C(COCC1CCOCC1)CN(C1CCOCC1)C2` (configuration not stated), the Percent Effect stood at -38%.
Consider `Cc1noc(C)c1CCC(=O)NCC1(O)CCCN(c2ccccn2)C1` (configuration not stated), for which the Percent Effect was 9.52%.
As for `O[C@]12CCNC[C@H]1CN(c1nccc3ccccc13)CC2`, the figure is -2.31%; as for `Cc1cc(C)c2cc(CNCc3ccccc3)c3nn(C)c(=O)n3c2c1`, -72.8%.
Turning to `O=C(C1CCOCC1)N1CC[C@H]2[C@H]1CCN2c1nncs1`, the Percent Effect was determined as -28.6%.
`O=C1N(CC2CC2)CCC12CCN(c1ncccn1)CC2`: the Percent Effect is 2.59%.
Consider `Cc1ncnc2c1CCN(C(=O)c1cccnc1)CC2`, for which the Percent Effect is -18.2%.
As for `CN(C)c1ccc(CNc2cncc(-n3cccn3)n2)cc1`, the Percent Effect is 27.6%.
Next, `Cc1nc2c(Nc3cccc(C#N)c3)nc(N)nc2n1C`: 58.8%; `CNC(=O)c1cnc(/C=C/c2cc(OC)c(OC)c(OC)c2)s1`: 17.9%; `COc1ccc(CC(C)Nc2cccc(F)c2)cc1` (configuration not stated): 8.52%.
In the case of `CCN1CC(C(=O)N2CCN(c3nsc4ccccc34)CC2)CCC1=O` (configuration not stated), the Percent Effect was found to be 105%.
Regarding `CC(=O)N1CCC(NC(=O)c2cc(S(N)(=O)=O)ccc2C)CC1`, the Percent Effect was -0.331%.
For the compound `CN(C)C(=O)c1nc(-c2ccc(S(C)(=O)=O)cc2)c2cnccn12`, the Percent Effect is 9.33%.
On to `Cc1ccc(C(=O)N(C)Cc2cc(C)on2)cn1`, for which the Percent Effect came to 143%.
For the compound `COc1ncccc1CN1C[C@H]2CCN(C(C)C)C[C@H]2C1`, the Percent Effect worked out at 8.32%.
For the compound `O=C(NC[C@H]1C[C@@H]2CN(C(=O)c3ccno3)C[C@@H]2O1)C1CCC1`, the Percent Effect was -26.6%.
Regarding `O=C(OCC1CCCN(C(=O)c2ccccc2)C1)c1cscn1` (configuration not stated), the Percent Effect was found to be 10.2%.
As to `Cn1c(Cn2ncc(N3CCCC3)cc2=O)nc2ccccc21`, the Percent Effect was -18.2%.
On to `O=c1[nH]c(NC2CCCC2)nc2nccc(-c3ccsc3)c12`, for which the Percent Effect is 43%.
`CN(C)c1ccc(-c2nnc([C@H]3CCN(C4CCCCC4)C3)o2)cc1`: the Percent Effect amounted to 58.9%.
Turning to `CCOC(=O)[C@@H]1[C@@H](c2ccccc2)CN2CCN(C(=O)N(C)C)C[C@H]12`, the Percent Effect is -2.04%.
Next, `CN(C)C(=O)CN1C[C@@H]2CC[C@H](C1)N(Cc1ccccc1C#N)C2`: 6.99%; `Cc1ncc(CN)c(-c2cn(C)c3ccccc23)n1`: 140%.
In the case of `CCc1n[nH]c(C2CN(C(=O)c3nc(C)n4ccccc34)CCO2)n1` (configuration not stated), the Percent Effect came out at 83%.
As for `Cc1c(C(=O)NCCCC(N)=O)sc2ccc(F)cc12`, the figure is 0.295%.
As for `CC1=CC[C@@H]2CN(C(=O)c3ccc(-c4cc[nH]n4)cc3)C[C@@H]2C1`, the figure is -21.5%.
Next, `Cn1nc(C2CCCN2)c2c(C(=O)NCC(F)(F)F)cc(C3CC3)nc21` (configuration not stated): 119%; `COc1cccc(CN2CCC3(CCN(c4ncc(F)cn4)CC3)C2)c1`: 14.4%; `CC(=O)N1CCCC(c2ccc(Br)cn2)C1` (configuration not stated): -6.19%.
Regarding `Cc1ncc2c(n1)CCN(CCCc1nc3ccccc3o1)C2`, the Percent Effect is 0.614%.
As for `Cn1cnc(-c2nc(C(=O)NCC3CCCO3)c3ccccn23)c1` (configuration not stated), the figure is 5.5%.
Next, `CCCNC(=O)CCNc1cncc(-n2nc(C)cc2C)n1`: 52%.
